D1 agonist: Allosteric Agonists of the Human D1 Dopamine Receptor: qHTS; activation, % at 2 µM; AID 504660, 2011; D(1A) dopamine receptor (Homo sapiens), P21728; actives 1% (n = 360,000); HEK293 T-REx D1 cells, calcium flux, agonist mode; in the data active means activation above about 30%; further: 0% is about no effect
Target sequence (P21728 whole entry, looked up): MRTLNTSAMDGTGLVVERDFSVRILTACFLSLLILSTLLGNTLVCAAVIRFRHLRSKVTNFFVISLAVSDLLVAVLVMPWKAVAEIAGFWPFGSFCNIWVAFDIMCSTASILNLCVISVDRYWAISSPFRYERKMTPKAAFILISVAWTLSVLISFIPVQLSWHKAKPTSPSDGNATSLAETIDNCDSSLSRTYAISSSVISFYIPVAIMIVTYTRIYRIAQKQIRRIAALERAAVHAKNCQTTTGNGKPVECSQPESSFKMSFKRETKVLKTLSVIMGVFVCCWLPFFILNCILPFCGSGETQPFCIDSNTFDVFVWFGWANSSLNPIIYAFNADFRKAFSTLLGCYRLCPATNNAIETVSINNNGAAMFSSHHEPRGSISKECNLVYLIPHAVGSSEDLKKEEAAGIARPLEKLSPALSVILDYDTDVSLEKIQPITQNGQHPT
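Inducible HEK293 T-REx D1 cells, force-coupled to calcium signalling, were plated at 4000 cells/well with tetracycline and held overnight at 30 C. After no-wash calcium dye loading, compound-evoked calcium rise over 180 s flagged agonists.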
ERG Ets-DNA blk: qHTS for Small Molecule Inhibitors of the ERG Ets/DNA interaction; Transcriptional regulator ERG (Homo sapiens), P11308; fluorescence polarization, His-ERG Ets domain / labelled DNA; Potency, µM (top dose mostly 76.9 µM), for the others: at the highest dose FP activity, negative = inhibition, hits mostly inhibitors; actives 0.028% (n = 370,000); active means well fitted inhibition curve with a large enough effect in the polarisation, with a control signal flat; inconclusive means small, poorly fitted or top-dose-only effect, or effect the other way, or a change in a side signal; inactive means no such curve, though single readings can be large or run the other way; the % refers to the polarisation;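 further: polarization taken with two DNA probes labelled with fluorescein and Texas red; potency means the concentration at half of the fitted maximal effect; % of control where 0% means no effect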
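His-tagged ERG Ets domain (1 uM in the protein solution; 300mM KCl, 50mM Tris-HCl, 1mM EDTA, 1mM DTT, pH 7.5) received compound, then a probe mix of 5 nM fluorescein-DNA and 100nM Texas-615-DNA. Fluorescence polarization was read for both dyes.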
D1 potentiator: Potentiators of Human D1 Dopamine Receptor: qHTS | actives 0.036% (n = 360,000) | potentiation, % at 10 µM | HEK293 TREx D1 cells, calcium flux, dopamine EC20 potentiation; in the data active means potentiation above about 30%; further: 0% is about no effect
D1 antag: Antagonist of Human D 1 Dopamine Receptor: qHTS | D(1A) dopamine receptor (Homo sapiens), P21728 | HEK293 TREx D1 cells, calcium flux, dopamine EC80; stronger effect = lower value | activity change, negative = inhibition, % at 10 µM | actives 3.2% (n = 360,000) | AID 504652, 2011; in the data active means activity change below about -30%; further: on the % scale 0 is the no-effect control and ±100 the full control effect
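HEK293 T-REx cells expressing inducible, force-coupled D1 receptor; no-wash Ca dye, 30–90 min RT. Cmpd → 180 s read at 1 Hz → EC80 DA → 180 s read.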
DRD3 antagonist: qHTS of D3 Dopamine Receptor Antagonist: qHTS; D(3) dopamine receptor (Homo sapiens), P35462; D3R cells, DiscoveRx beta-arrestin luminescence, antagonist mode; stronger effect = lower value; max response, negative = inhibition, %; actives 2.5% (n = 360,000); in the data active means max response below about -50%; inconclusive means no clear call, values can overlap the other calls; further: on the % scale 0 is the no-effect control and ±100 the full control effect
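Cells plated overnight at 1500 cells/well, then exposed to library compounds with dopamine controls for 90 minutes at 37 degrees C. DiscoveRx reagent added for 30–60 minutes at room temperature; luminescence read, quantitative HTS format.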
D3 ag: qHTS of D3 Dopamine Receptor Agonist: qHTS; D(3) dopamine receptor (Homo sapiens), P35462; D3R DiscoveRx beta-arrestin cells, luminescence, 90 min; max activation, %; actives 0.58% (n = 410,000); AID 652048, 2013; in the data active means max activation above about 30%; further: 0% is about no effect
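Cells at 1500/well, incubated overnight, then treated with pinned compounds (dopamine as control) for 90 min at 37 degrees C. DiscoveRx reagent added for 30 - 60 minutes at room temperature; luminescence read.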
* marks the source's active call; other numbers are inactive results; ? = inconclusive; · = no result given. An excerpt weighted towards active compounds, which were near 6.1% of everything screened.

SMILES	D1 agonist	ERG Ets-DNA blk	D1 potentiator	D1 antag	DRD3 antagonist	D3 ag
Cc1oc(=O)c(NC(=O)c2ccccc2)cc1C(=O)c1ccccc1	1	0%	-7	2	?	-1
Cc1ccc(CNC(=O)COC(=O)c2ccc(S(=O)(=O)N3CCCC3)cc2)cc1	4	2%	-3	-30*	2	0
CS(=O)(=O)N1CCc2cc(C(=O)NC3CC3)ccc21	4	-2%	-3	-37*	-12	9
CC(C)(C)c1ccccc1NC(=O)Nc1nc(C(N)Cc2ccc(F)cc2)cs1 (stereo unspecified)	·	·	·	·	7	-1
CCCNC(=O)C1CC(=O)N(c2ccc(OCc3ccc(Cl)cc3)cc2)C1 (stereo unspecified)	12	-1%	1	-7	2	8
Cc1ccccc1OC(C)C(=O)N1CCC(Cc2ccccc2)CC1 (stereo unspecified)	13	-11%	-2	-47*	-12	-2
COc1ccc(NC(=O)NC2CCCc3ccccc32)cc1 (stereo unspecified)	2	14%	-9	-43*	-10	-2
COc1ccc(Cl)cc1Nc1nc(C)cc(=O)[nH]1	1	-6%	-3	-3	-81*	-15
CC(=O)n1cc(N(C(=O)CCl)c2ccc(Cl)cc2)c2ccccc21	22	-4%	2	-1	-58*	-9
O=C(OCC(=O)N1CCN(S(=O)(=O)c2ccc(Cl)cc2)CC1)c1ccc([N+](=O)[O-])o1	1	2%	-2	-14	-14	-1
C/C(=N\OCc1nc2ccccc2c(=O)n1/N=C/c1cc(C)cc([N+](=O)[O-])c1O)c1ccccc1	12	-9%	0	-33*	-6	2
N#C/C(=C\c1c[nH]c2ccc(Br)cc12)c1ccccn1	2	6%	-9	1	1	-17
O=C(NCc1ccc(Cl)cc1)c1cccc(S(=O)(=O)N2CCCC2)c1	0	2%	-1	-40*	15	-9
CC(=O)Nc1cc(-c2ccc(C(=O)N3CCOCC3)cc2)cn2c(-c3ccccc3)cnc12	·	·	·	·	8	2
O=C(O)C1Oc2cc3ccccc3cc2O1	0	5%	-4	-6	16	-1
COc1cc(/C=C/CN2CCC(Oc3ccc(C(=O)N4CCCC4)cc3)CC2)ccc1O	4	2%	0	5	-7	-11
CC(=O)OCc1cc(-c2nn(C)c(=O)c3ccccc23)ccc1C	3	-6%	-2	-18	-5	-2
O=C(CN1CCN(c2ccc([N+](=O)[O-])cc2)CC1)Nc1ccccn1	16	-1%	-8	-14	-6	6
O=C(C1COc2ccccc2O1)N1CCN(c2nc3ccccc3s2)CC1 (stereo unspecified)	6	-11%	-8	-62*	8	4
COc1ccc(/C=N/Nc2ncccc2[N+](=O)[O-])c(OC)c1	-2	-12%	3	16	-54*	-3
CC(=O)c1c(C)[nH]c(C(=O)Nc2ccc(Cl)cc2F)c1C	8	1%	-16	-4	8	6
O=C(NCCCN1CCN(c2ccccc2F)CC1)c1nnc(Cc2ccc(Cl)cc2Cl)o1	21	-2%	-4	-55*	·	11
Cc1cc(C(=O)OCC(=O)Nc2c(Cl)cccc2Cl)c(C)o1	·	32%	·	·	1	1
Cc1ccc(C(CNC(=O)c2ccco2)N2CCN(C)CC2)cc1 (stereo unspecified)	0	-4%	-19	-12	-57*	-9
CCOCCCNC(=O)c1ccc2c(c1)ncn2-c1ccccc1OC	1	5%	0	-2	-17	1
Cc1ccc(-c2nn3c(C)nnc3c3ccccc23)cc1S(=O)(=O)NCCO	0	0%	-5	8	8	1
C=CCN1C(=O)/C(=C/c2ccc(N(C)C)cc2)S/C1=N\c1nnc(CC)s1	167*	·	2	-27	·	·
COc1cc(CCC(C)NCc2ccccc2)ccc1O (stereo unspecified)	5	5%	-3	-1	-17	32*
COC(=O)c1ccc(COc2ncnc3ccccc23)o1	-1	-2%	-7	17	6	15

From PubChem
